Seven sequences from PMC7862700, “An all-to-all approach to the identification of sequence-specific readers for epigenetic DNA modifications on cytosine” can be followed below.

Test in all cases: DAPPL (digital affinity profiling via proximity ligation, sequencing); 10 mM Tris-HCl pH 7.5, 50 mM NaCl, 1 mM DTT, 4% glycerol, room temperature, 30 min; GST-TFs on glutathione beads, 16-mer random dsDNA library, 0.1% formaldehyde crosslink after washing; high values mean tight binding
One test has as its target T1, FEV (Homo sapiens, UniProt Q99581 1-238).
T1 sequence: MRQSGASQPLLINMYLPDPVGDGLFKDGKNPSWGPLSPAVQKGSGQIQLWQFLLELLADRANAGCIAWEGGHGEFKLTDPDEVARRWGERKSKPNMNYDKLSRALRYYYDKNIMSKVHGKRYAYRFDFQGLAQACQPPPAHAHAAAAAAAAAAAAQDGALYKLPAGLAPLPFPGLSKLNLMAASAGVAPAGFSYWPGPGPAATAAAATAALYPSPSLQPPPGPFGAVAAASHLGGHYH
To be noted: protein: recombinant; tags: N-terminal GST; dsDNA, one strand shown. A digest of the protocol: (§1)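 Binding signal is given per hexamer as its read frequency for a factor divided by its frequency in the tag-only sample. GST-fused human transcription factors were expressed in yeast, captured on glutathione beads, barcoded with DNA and pooled with that sample, then incubated with 200 nmole of a 16-mer random double-stranded DNA library in Tris/NaCl/DTT/glycerol buffer for 30 min at room temperature. The pools were then washed, crosslinked, proximity-ligated, amplified by PCR and sequenced on an Illumina NextSeq500.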

The target in a further test is ETV5 (Homo sapiens, UniProt P41161 1-510). To be noted: protein: recombinant; tags: N-terminal GST; dsDNA, one strand shown. In a few lines: as §1
ETV5, sequence (P41161 whole entry): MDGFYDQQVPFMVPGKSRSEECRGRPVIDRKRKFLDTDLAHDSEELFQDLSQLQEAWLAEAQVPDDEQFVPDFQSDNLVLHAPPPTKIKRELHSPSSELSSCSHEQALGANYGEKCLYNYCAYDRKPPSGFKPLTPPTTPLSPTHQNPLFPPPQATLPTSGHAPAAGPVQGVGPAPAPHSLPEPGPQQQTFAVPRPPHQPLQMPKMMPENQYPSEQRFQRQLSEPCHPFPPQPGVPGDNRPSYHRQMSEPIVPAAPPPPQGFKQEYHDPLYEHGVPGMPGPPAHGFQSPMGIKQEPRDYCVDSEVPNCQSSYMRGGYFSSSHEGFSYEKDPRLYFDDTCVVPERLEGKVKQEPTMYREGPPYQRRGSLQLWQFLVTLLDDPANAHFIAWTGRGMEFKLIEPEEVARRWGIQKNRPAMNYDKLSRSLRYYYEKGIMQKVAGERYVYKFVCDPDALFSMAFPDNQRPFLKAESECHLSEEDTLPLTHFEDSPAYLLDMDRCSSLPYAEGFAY
A further test addresses HSF1 (Homo sapiens, UniProt Q00613 1-529). To be noted: protein: recombinant; tags: N-terminal GST; chain copies: 3; dsDNA, one strand shown. A digest of the protocol: as §1
For the next test, the target named is ELF4 (Homo sapiens, UniProt Q99607 1-663). To be noted: protein: recombinant; tags: N-terminal GST; dsDNA, one strand shown. In a few lines:
as §1

For the next test, the target named is T2, ELK4 (Homo sapiens, UniProt P28324-2 1-405).
T2 sequence: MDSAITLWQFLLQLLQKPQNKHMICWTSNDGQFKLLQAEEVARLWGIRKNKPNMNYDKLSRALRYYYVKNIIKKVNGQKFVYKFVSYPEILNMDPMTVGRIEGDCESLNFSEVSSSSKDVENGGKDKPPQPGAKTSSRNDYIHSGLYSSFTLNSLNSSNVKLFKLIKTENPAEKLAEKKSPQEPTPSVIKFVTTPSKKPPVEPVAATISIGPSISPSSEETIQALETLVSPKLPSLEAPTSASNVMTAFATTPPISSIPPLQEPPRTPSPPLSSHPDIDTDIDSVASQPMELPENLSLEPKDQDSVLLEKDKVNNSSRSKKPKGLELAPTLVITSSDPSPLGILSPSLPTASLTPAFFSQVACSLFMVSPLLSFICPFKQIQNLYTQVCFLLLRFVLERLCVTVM
To be noted: protein: recombinant; tags: N-terminal GST; dsDNA, one strand shown. A digest of the protocol: as §1

The target in another test is T3, ETV2 (Homo sapiens, UniProt O00321 1-342).
T3 sequence: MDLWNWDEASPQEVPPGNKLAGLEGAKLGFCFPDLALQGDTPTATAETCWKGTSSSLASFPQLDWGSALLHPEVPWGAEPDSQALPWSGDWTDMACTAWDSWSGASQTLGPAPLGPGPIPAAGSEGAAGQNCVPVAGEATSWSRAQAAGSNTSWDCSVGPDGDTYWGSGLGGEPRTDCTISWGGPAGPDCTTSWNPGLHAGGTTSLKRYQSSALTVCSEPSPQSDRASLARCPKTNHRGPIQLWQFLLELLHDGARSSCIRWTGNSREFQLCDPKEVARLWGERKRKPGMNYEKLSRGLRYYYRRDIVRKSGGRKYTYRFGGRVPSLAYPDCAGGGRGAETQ
Particulars: protein: recombinant; tags: N-terminal GST; dsDNA, one strand shown. A digest of the protocol:
as §1

The target of the next test is T4, ELF3 (Homo sapiens, UniProt P78545 1-371).
T4 sequence: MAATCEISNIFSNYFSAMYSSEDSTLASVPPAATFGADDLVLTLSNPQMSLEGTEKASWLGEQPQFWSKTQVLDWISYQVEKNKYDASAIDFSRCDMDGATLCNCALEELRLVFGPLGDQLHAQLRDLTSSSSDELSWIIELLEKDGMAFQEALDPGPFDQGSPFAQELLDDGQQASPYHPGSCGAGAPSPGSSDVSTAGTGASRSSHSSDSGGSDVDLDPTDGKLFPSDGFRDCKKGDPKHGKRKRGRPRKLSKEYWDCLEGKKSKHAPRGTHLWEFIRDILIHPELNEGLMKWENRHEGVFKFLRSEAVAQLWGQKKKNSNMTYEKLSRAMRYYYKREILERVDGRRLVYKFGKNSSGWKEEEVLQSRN
Particulars: protein: recombinant; tags: N-terminal GST; dsDNA, one strand shown. In a few lines: as §1

For the next test, the target named is CRX (Homo sapiens, UniProt O43186 1-299). To be noted: protein: recombinant; tags: N-terminal GST; dsDNA, one strand shown. A digest of the protocol:
as §1

The next test deals with ETV1 (Homo sapiens, UniProt P50549 1-477). To be noted: protein: recombinant; tags: N-terminal GST; dsDNA, one strand shown. In a few lines: as §1
ETV1, sequence (P50549 whole entry): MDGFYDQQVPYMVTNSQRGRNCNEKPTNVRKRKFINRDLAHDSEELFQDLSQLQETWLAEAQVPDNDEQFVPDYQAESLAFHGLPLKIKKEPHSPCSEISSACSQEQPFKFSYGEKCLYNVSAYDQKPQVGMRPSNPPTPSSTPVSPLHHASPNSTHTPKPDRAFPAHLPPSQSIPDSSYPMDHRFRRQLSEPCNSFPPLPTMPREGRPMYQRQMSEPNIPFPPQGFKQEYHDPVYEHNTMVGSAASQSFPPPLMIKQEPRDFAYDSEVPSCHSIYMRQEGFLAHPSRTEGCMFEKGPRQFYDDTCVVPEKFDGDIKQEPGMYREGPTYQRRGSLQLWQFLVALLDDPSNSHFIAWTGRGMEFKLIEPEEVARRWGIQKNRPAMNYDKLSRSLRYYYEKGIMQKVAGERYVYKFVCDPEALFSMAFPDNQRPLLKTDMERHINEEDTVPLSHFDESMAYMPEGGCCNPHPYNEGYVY

CRX, sequence (O43186 whole entry): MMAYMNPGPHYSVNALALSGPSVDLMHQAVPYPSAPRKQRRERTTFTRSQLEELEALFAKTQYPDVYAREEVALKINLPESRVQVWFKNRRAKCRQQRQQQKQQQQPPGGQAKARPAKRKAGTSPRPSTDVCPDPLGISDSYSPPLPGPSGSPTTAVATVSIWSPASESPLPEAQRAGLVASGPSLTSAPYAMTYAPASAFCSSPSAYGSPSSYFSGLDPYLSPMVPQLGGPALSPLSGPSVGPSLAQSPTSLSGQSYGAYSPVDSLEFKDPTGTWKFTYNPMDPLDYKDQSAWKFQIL
ELF4, sequence (Q99607 whole entry): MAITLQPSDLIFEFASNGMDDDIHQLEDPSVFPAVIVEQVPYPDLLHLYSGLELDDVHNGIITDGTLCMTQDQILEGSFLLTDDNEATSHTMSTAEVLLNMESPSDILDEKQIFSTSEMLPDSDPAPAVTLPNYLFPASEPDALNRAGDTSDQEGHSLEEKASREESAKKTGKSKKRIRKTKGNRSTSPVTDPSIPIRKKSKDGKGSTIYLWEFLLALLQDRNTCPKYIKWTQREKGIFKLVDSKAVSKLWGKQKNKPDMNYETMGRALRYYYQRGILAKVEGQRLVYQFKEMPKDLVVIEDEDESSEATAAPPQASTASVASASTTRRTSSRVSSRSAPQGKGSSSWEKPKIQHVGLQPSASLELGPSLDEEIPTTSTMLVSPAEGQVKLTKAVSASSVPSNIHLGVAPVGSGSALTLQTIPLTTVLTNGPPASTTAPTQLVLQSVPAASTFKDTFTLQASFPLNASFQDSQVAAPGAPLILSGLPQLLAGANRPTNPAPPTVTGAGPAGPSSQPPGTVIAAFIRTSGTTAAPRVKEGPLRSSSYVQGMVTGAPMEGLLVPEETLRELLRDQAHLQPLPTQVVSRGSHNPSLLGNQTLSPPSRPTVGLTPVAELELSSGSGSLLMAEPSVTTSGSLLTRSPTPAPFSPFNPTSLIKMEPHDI
HSF1, sequence (Q00613 whole entry): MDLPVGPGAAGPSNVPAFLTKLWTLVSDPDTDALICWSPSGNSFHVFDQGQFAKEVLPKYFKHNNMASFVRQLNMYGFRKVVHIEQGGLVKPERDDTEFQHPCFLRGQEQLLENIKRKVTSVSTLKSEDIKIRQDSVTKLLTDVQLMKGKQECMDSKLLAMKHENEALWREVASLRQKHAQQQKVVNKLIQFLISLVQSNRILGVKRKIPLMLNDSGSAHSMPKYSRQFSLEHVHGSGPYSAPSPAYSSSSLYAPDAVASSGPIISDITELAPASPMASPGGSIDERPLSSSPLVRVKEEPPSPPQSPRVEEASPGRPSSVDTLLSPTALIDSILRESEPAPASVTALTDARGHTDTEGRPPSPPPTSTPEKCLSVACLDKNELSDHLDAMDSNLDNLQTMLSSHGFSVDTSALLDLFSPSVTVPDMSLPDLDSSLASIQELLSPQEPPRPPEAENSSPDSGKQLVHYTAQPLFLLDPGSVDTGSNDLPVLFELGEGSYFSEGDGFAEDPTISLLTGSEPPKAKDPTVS

CAAAGC: the binding signal was 1.14 fold enrichment (6-mer frequency, TF over GST control) in the test with FEV; 1.05 fold enrichment (6-mer frequency, TF over GST control) in the test with ETV5; 1.04 fold enrichment (6-mer frequency, TF over GST control) with HSF1; 1.05 fold enrichment (6-mer frequency, TF over GST control) in the test with ELF4; 1.24 fold enrichment (6-mer frequency, TF over GST control) with ELK4; 1.09 fold enrichment (6-mer frequency, TF over GST control) with ETV2. In addition, the binding signal was 1.03 fold enrichment (6-mer frequency, TF over GST control) with ELF3; 1.3 fold enrichment (6-mer frequency, TF over GST control) in the test with CRX; 1.08 fold enrichment (6-mer frequency, TF over GST control) in the test with ETV1.
For TGCAAA, the binding signal is 1.12 fold enrichment (6-mer frequency, TF over GST control) in the test with FEV; 1.09 fold enrichment (6-mer frequency, TF over GST control) in the test with ETV5; 1.06 fold enrichment (6-mer frequency, TF over GST control) with HSF1; 1.13 fold enrichment (6-mer frequency, TF over GST control) in the test with ELF4; 1.14 fold enrichment (6-mer frequency, TF over GST control) with ELK4; 1.08 fold enrichment (6-mer frequency, TF over GST control) with ETV2. Further, the binding signal in the test with ELF3 was 1.2 fold enrichment (6-mer frequency, TF over GST control); with CRX, 1.01 fold enrichment (6-mer frequency, TF over GST control); with ETV1 it was 1.14 fold enrichment (6-mer frequency, TF over GST control).
Take TTAGGT: the binding signal is 1.12 fold enrichment (6-mer frequency, TF over GST control) with ETV5; 1.28 fold enrichment (6-mer frequency, TF over GST control) with HSF1; 1.08 fold enrichment (6-mer frequency, TF over GST control) with ELF4; 1.26 fold enrichment (6-mer frequency, TF over GST control) with ELK4; 1 fold enrichment (6-mer frequency, TF over GST control) with ETV2; 1.15 fold enrichment (6-mer frequency, TF over GST control) with ELF3. Also, the binding signal in the test with CRX is 1.82 fold enrichment (6-mer frequency, TF over GST control); in the test with ETV1, 1.04 fold enrichment (6-mer frequency, TF over GST control).
TACAAA: the binding signal is 1.11 fold enrichment (6-mer frequency, TF over GST control) with FEV; 1.15 fold enrichment (6-mer frequency, TF over GST control) with ETV5; 1.12 fold enrichment (6-mer frequency, TF over GST control) with HSF1; 1.13 fold enrichment (6-mer frequency, TF over GST control) with ELF4; 1.09 fold enrichment (6-mer frequency, TF over GST control) with ELK4; 1.17 fold enrichment (6-mer frequency, TF over GST control) with ETV2. For the same sequence, the binding signal with ELF3 is 1.06 fold enrichment (6-mer frequency, TF over GST control); in the test with CRX, 1.22 fold enrichment (6-mer frequency, TF over GST control); with ETV1 it was 1.14 fold enrichment (6-mer frequency, TF over GST control).
Regarding AGCTGC, the binding signal was 1.15 fold enrichment (6-mer frequency, TF over GST control) with FEV; 1.06 fold enrichment (6-mer frequency, TF over GST control) with ETV5; 1.04 fold enrichment (6-mer frequency, TF over GST control) with HSF1; 1.16 fold enrichment (6-mer frequency, TF over GST control) with ELF4; 1.11 fold enrichment (6-mer frequency, TF over GST control) with ELK4; 1.22 fold enrichment (6-mer frequency, TF over GST control) with ETV2. In addition, the binding signal was 1.08 fold enrichment (6-mer frequency, TF over GST control) in the test with ELF3; 1.13 fold enrichment (6-mer frequency, TF over GST control) with CRX; 1.18 fold enrichment (6-mer frequency, TF over GST control) with ETV1.
TTTAGG: the binding signal was 1.09 fold enrichment (6-mer frequency, TF over GST control) with FEV; 1.06 fold enrichment (6-mer frequency, TF over GST control) with ETV5; 1.25 fold enrichment (6-mer frequency, TF over GST control) with HSF1; 1.05 fold enrichment (6-mer frequency, TF over GST control) in the test with ELF4; 1.11 fold enrichment (6-mer frequency, TF over GST control) with ELK4; 1.09 fold enrichment (6-mer frequency, TF over GST control) with ETV2. The binding signal is 1.09 fold enrichment (6-mer frequency, TF over GST control) in the test with ELF3; 1.5 fold enrichment (6-mer frequency, TF over GST control) with CRX; 1.13 fold enrichment (6-mer frequency, TF over GST control) in the test with ETV1.
Consider ACAAAA, for which the binding signal with FEV was 1.19 fold enrichment (6-mer frequency, TF over GST control); with ETV5, 1.17 fold enrichment (6-mer frequency, TF over GST control); with HSF1, 1.09 fold enrichment (6-mer frequency, TF over GST control); with ELF4 it was 1.16 fold enrichment (6-mer frequency, TF over GST control); in the test with ELK4 it was 1.15 fold enrichment (6-mer frequency, TF over GST control); with ETV2 it was 1.11 fold enrichment (6-mer frequency, TF over GST control). Further, the binding signal is 1.04 fold enrichment (6-mer frequency, TF over GST control) in the test with ELF3; 1.05 fold enrichment (6-mer frequency, TF over GST control) in the test with CRX; 1.13 fold enrichment (6-mer frequency, TF over GST control) with ETV1.
